Assay outcomes as filed in PubChem.
This excerpt belongs to a sample that is enriched for hits.
STK33 inh = STK33 kinase inhibitors, primary screen, biochemical, luminescence, ADP-Glo, MBP substrate | Serine/threonine-protein kinase 33 (Homo sapiens), Q9BYT3 | inhibition, % at 12.5 µM | 27,000 compounds, 0.44% hits; in the data active = inhibition above about 20%
Target sequence (Q9BYT3 whole entry, looked up): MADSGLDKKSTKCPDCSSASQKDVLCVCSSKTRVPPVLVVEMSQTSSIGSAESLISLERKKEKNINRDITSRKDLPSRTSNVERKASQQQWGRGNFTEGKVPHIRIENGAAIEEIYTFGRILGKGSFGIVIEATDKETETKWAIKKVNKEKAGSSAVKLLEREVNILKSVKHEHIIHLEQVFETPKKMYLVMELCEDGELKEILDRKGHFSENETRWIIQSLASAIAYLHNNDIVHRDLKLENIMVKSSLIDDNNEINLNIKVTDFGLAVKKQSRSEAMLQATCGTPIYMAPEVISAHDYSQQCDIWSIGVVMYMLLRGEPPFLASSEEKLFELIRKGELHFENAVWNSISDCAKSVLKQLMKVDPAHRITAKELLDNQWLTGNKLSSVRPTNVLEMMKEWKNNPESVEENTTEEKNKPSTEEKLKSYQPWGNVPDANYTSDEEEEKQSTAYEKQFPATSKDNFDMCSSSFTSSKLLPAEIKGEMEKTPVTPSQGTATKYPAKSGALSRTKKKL
PD-1 reversal = activators reversing PD-1 mediated T-cell inhibition, primary screen, luminescence, primary human CD4 T cells, PD-L1 beads; CellTiter-Glo 96 h; activation, % (test concentration not listed); 29,000 tested, under 10 active; AID 2316, 2010; call rule not given here;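 note: 0% = median vehicle wells and 100% = positive control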
NOMO-1 viab = NOMO-1 AML cell viability reduction, primary screen, STK33 inhibitor project, CellTiter-Glo luminescence. NOMO-1 AML viability, 72 h. inhibition, % (test concentration not listed). 37,000 compounds, 7.5% hits; in the data active = inhibition above about 80%
Starred values were filed as active, the others as inactive; . = no result given; ! = a repeat was not active.

SMILES	STK33 inh	PD-1 reversal	NOMO-1 viab
C[C@@H]1CN([C@@H](C)CO)C(=O)c2cccc(NC(=O)Nc3ccccc3)c2O[C@@H]1CN(C)Cc1ccc(C(=O)Nc2ccccc2N)cc1	.	0	140*
NCCOc1ccc(Cl)cc1	-2	-4	111*
C[C@@H]1CN([C@@H](C)CO)C(=O)c2cccc(NC(=O)Nc3ccc(C(F)(F)F)cc3)c2O[C@@H]1CN(C)Cc1ccccc1	.	-3	89*
C[C@@H]1CN([C@H](C)CO)C(=O)c2cccc(NC(=O)Nc3ccc4c(c3)OCO4)c2O[C@H]1CN(C)Cc1ccc2c(c1)OCO2	.	.	101*
CCOc1cccc(-c2nnc(SCC(=O)n3c4c(c5ccccc53)CCCC4)n2C)c1	0	0	-3
Cc1ccc(-n2nnnc2SCC(=O)c2ccc(O)c(O)c2)cc1	2	-1	76
CC(=O)c1ccc(NC(=O)CN(C)S(=O)(=O)c2ccc(C)cc2)cc1	1	1	-11
Cc1c(C(=O)Nc2nnc(SC/C=C/c3ccccc3)s2)oc2ccccc12	-2	.	27
CCCc1ccc(O)c(N)c1	.	-7	124*
COc1ccccc1NC(=O)c1ccc(OCC(=O)Nc2cc(Cl)cc(Cl)c2)cc1	-1	-1	86*
O=C(CC1(O)C(=O)N(Cc2ccc(Cl)cc2)c2ccccc21)c1cc2ccccc2oc1=O (stereo unspecified)	0	-3	120*
CCN1C(=O)C=CC1=O	-5	4	98*
CCOC(=O)Nc1cccc(NC(=O)CC2c3ccccc3Oc3ccccc32)c1	2	0	72
O=C(Nc1c(Cl)cc(Cl)cc1C(=O)NCCN1CCOCC1)c1cccc([N+](=O)[O-])c1	-1	.	-24
O=C(CN1C(=O)c2ccccc2S1(=O)=O)Nc1cccc(Br)c1	8	3	6
O=C(COc1ccccc1Cl)Nc1ccccc1[N+](=O)[O-]	2	.	-4
C[C@@H]1CN([C@@H](C)CO)C(=O)c2cccc(NC(=O)c3cnccn3)c2O[C@@H]1CN(C)Cc1ccc(C(=O)O)cc1	.	1	21
O=C(CCCN1C(=O)c2cccc3cccc(c23)C1=O)Nc1ccccc1Br	1	.	32
Cc1ccc(C(=O)Nc2ccccc2)c(C)n1	2	-1	4
C[C@H](CO)N1C[C@H](C)[C@H](CN(C)Cc2ccc(Cl)c(Cl)c2)Oc2ccc(NC(=O)Nc3ccc4c(c3)OCO4)cc2C1=O	-1	1	88*
C[C@H](CO)N1C[C@H](C)[C@@H](CN(C)C(=O)Nc2ccccc2)Oc2c(NC(=O)Nc3ccc(C(F)(F)F)cc3)cccc2C1=O	.	-2	76
C[C@@H]1CN([C@H](C)CO)C(=O)Cc2cc(NC(=O)Nc3cccc4ccccc34)ccc2O[C@@H]1CN(C)CC1CCCCC1	-1	-3	87*
COc1ccc(C(=O)CC2(O)C(=O)N(Cc3ccccc3)c3ccc(Br)cc32)cc1[N+](=O)[O-] (stereo unspecified)	-4	-15	111*
COc1ccc([Si](C)(C)[C@@H]2[C@@H](CCO)O[C@]3(C(=O)N(Cc4cccc(N5CCOC5=O)c4)c4ccccc43)[C@H]2C)cc1	18	.	.
COc1ccc(NC(=O)Nc2ccc3c(c2)CC(=O)N([C@H](C)CO)C[C@@H](C)[C@@H](CN(C)Cc2ccc(C(=O)Nc4ccccc4N)cc2)O3)cc1	.	-1	90*
SMILES	STK33 inh	PD-1 reversal	NOMO-1 viab
COc1ccc(C2CC(=O)Oc3cc(O)cc(O)c32)cc1 (stereo unspecified)	0	0	6
COc1ccc(C(C)NC(=O)c2cc(-c3ccccn3)nc3ccc(Cl)cc23)cc1OC (stereo unspecified)	-2	.	56
C[C@@H]1CN([C@@H](C)CO)C(=O)c2cccc(NC(=O)Nc3ccc(C(F)(F)F)cc3)c2O[C@H]1CN(C)Cc1ccc(Cl)c(Cl)c1	.	-3	107*
Cc1cc(C(=O)CSc2ncnc3sc4c(c23)CCCC4)c(C)n1Cc1ccco1	.	0	30
C[C@@H]1CN([C@@H](C)CO)C(=O)c2cccc(NC(=O)c3nc4ccccc4s3)c2O[C@H]1CN(C)Cc1ccc(Cl)c(Cl)c1	.	-1	49
C=CC[C@@]12C[C@@H](OC)C(=O)C(OC)=C1O[C@H](c1ccc3c(c1)OCO3)[C@H]2C	-13	.	.
CCC(=O)c1ccc2c(c1)N(CC(C)N(C)C)c1ccccc1S2 (stereo unspecified)	-1	.	84*
CC1(C)CC(NC(=O)N2c3ccccc3CCc3ccccc32)CC(C)(C)N1	.	-1	-24
O=C(CC1c2ccccc2Oc2ccccc21)Nc1ccc(Cc2ccncc2)cc1	4	-4	135*
CN[C@H]1CC[C@@H](c2ccc(Cl)c(Cl)c2)c2ccccc21	3	.	107*
CC(=O)c1ccc(NC(=O)CN(C)S(=O)(=O)c2ccc(Cl)cc2)cc1	0	1	-13
C[C@H](CO)N1C[C@H](C)[C@@H](CN(C)C(=O)Nc2ccc(F)cc2)Oc2c(NC(=O)Nc3ccc(C(F)(F)F)cc3)cccc2C1=O	.	.	42
CS(=O)(=O)N(CC(=O)Nc1cc(Cl)ccc1Oc1ccccc1)c1cc(Cl)ccc1Cl	-2	0	70
C=C[C@H]1CN2CC[C@H]1C[C@@H]2C(O)c1ccnc2ccc(OC)cc12 (stereo partly specified)	10	-2	3
COCCCNC(=O)c1cc(-c2ccccn2)nc2ccc(Br)cc12	7	.	8
COC(=O)c1cccc(NC(=O)CN(c2ccc(I)cc2)S(C)(=O)=O)c1C	2	0	100*
N=c1oc2ccccc2cc1C(=O)Nc1ccc(F)cc1	.	-2	120*
CSc1cccc(NC(=O)CSc2nnc(-c3ccc(Br)cc3)n2C)c1	-4	-5	25
C[C@@H]1CCCCO[C@H](CN(C)CC2CCCCC2)[C@@H](C)CN([C@H](C)CO)C(=O)c2cc(NC(=O)Nc3ccc(F)cc3)ccc2O1	3	-3	66
C[C@@H]1CN([C@H](C)CO)C(=O)c2cccc(NC(=O)NC3CCCCC3)c2O[C@H]1CN(C)CC1CCCCC1	.	-5	104*
CCCCCCCCC/C=C/C(=O)CCc1ccc(O)c(OC)c1	-2	.	.
Cc1sc2nc(SCCC(=O)NC3CCCCC3)[nH]c(=O)c2c1C	0	1	-3
